For 36 compounds, inhibition results are on record in ChEMBL document CHEMBL3433997, “St. Jude Leishmania screening dataset” (2016).

Type in all cases: functional
Assay [1] concerns the target Solute carrier family 2, facilitated glucose transporter member 1 (Homo sapiens) (UniProt P11166). Description: ST_JUDE_LEISH: Cytotoxicity at 2uM final concentration against transgenic Leishmania Mexicana promastigotes LmGLUT1 that are glucose transport deficient and complemented with the human glucose transporter GLUT1. Activity is measured by DNA content using SYBR green in vitro.

Assay [2] concerns the target Hexose transporter 1 (Plasmodium falciparum) (UniProt O97467). As to the kind of experiment: ST_JUDE_LEISH: Cytotoxicity at 2uM final concentration against transgenic Leishmania Mexicana promastigotes LmPfHT that are glucose transport deficient and complemented with the Plasmodium falciparum hexose transporter. Activity is measured by DNA content using SYBR green in vitro.

Assay [3] addresses Glucose transporter (Leishmania mexicana) (UniProt O61059). Description: ST_JUDE_LEISH: Cytotoxicity at 2uM final concentration against transgenic Leishmania Mexicana promastigotes LmGT2 that are glucose transport deficient and complemented with the L. Mexicana glucose transporter 2. Activity is measured by DNA content using SYBR green in vitro.

Sequence of Solute carrier family 2, facilitated glucose transporter member 1 (Homo sapiens) (P11166 whole entry): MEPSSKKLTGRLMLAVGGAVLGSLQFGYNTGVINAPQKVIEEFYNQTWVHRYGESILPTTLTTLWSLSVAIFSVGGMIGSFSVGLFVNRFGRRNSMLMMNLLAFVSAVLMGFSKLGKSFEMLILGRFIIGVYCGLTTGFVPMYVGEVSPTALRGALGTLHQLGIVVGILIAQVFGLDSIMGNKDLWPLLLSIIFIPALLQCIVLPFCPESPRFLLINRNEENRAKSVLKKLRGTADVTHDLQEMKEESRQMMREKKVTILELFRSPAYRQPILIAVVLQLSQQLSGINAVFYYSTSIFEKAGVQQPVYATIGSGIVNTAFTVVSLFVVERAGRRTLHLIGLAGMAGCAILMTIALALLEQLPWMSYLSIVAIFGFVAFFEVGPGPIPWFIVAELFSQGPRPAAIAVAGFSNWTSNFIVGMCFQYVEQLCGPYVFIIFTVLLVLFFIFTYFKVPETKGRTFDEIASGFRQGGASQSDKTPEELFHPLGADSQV

On to `Nc1ccc(-c2ccc(NC(=O)Nc3ccccc3)cc2)cn1`, for which the inhibition (commonly the drop in the measured response relative to a control, in per cent) came out at 2.95% in assay [1], 2.5% in assay [2] and 3.08% in assay [3].

Consider `Cc1cccc2nc(-c3ccc(-c4ccc(CNCCCN5CCCC5=O)cc4)cc3)[nH]c12`, for which the results for the inhibition in assay [1], in assay [2] and in assay [3] were 7.88%, 5.8% and 4.42%, respectively.

Consider `O=C(Nc1ccc(-c2cccc(CN3CCC(O)CC3)c2)cc1)c1cccc(Cl)c1`, for which the inhibition in assay [1] came out at 24.1%; in assay [2], 17.8%; in assay [3] it was 16.8%.

As to `CC(CN(C)C)C(=O)Nc1ccc(-c2ccc(-c3nc4ccccc4[nH]3)s2)cc1` (stereo not drawn), the inhibition came out at 2.59% in assay [1], 3.52% in assay [2] and 6.24% in assay [3].

Regarding `OC(CN1CCN(Cc2ccccc2)CC1)Cn1c(-c2ccccc2)c(-c2ccccc2)c2ccccc21` (stereo not drawn), the inhibition amounted to 2.91% in assay [1], 3.3% in assay [2] and 2.72% in assay [3].

For the compound `CCc1c(CCNCCCC(C)CCNCCc2ccc(OC)c(OC)c2CC)ccc(OC)c1OC` (stereo not drawn), the inhibition came out at 1.96% in assay [1], 4.93% in assay [2] and 1.22% in assay [3].

On to `Cc1cc(O)c(CN(C)Cc2ccc3c(c2)OCO3)cc1C(C)C`, for which the inhibition in assay [1] is -0.84%; in assay [2], -1.41%; in assay [3] it was 0.04%.

As for `CCCN(CCC)C(C)CCC(C)Nc1c2ccc(Cl)cc2nc2ccc(OC)cc12` (stereo not drawn), the inhibition is 1.91% in assay [1], 2.78% in assay [2] and 2.82% in assay [3].

With `Nc1c2c(nc3ccc(NC(=O)c4ccccc4)cc13)CCCC2`, the inhibition in assay [1] is 3.15%; in assay [2] it was 2.68%; in assay [3] it was 4.86%.

Turning to `CCCNCc1ccc(-c2ccc(CN(CCOC)C(=O)/C=C/c3ccccc3C)cc2)nc1`, the inhibition in assay [1] turned out to be 9.67%; in assay [2], 6.69%; in assay [3], 6.86%.

On to `CCc1ccc(NC(=O)c2cccc(CN3CCCN(Cc4ccc(OC)cc4)CC3)c2)cc1`, for which the inhibition in assay [1] worked out at 1.52%; in assay [2], 0.1%; in assay [3], 0.16%.

On to `O=C(N[C@H]1CCN(Cc2ccc(OCCN3CCNCC3)c3ccccc23)C1)c1ccc(Cl)c(Cl)c1`, for which the figures for the inhibition in assay [1], in assay [2] and in assay [3] were 1.1%, 4.37% and 2.91%, respectively.

Take `O=C(/C=C/c1ccc(Cl)c(Cl)c1)NCCCCCN1CCCN(C(=O)Nc2ccc(Cl)c(C(F)(F)F)c2)CC1`: the inhibition in assay [1] was -0.86%; in assay [2], -0.33%; in assay [3], -2.37%.

Take `N#Cc1ccnc(-c2ccc(CNC3CCN(CC4Cn5c(=O)ccc6ccc(F)c4c65)CC3)cc2)c1` (stereo not drawn): the inhibition was found to be 9.83% in assay [1], 8.44% in assay [2] and 4.88% in assay [3].

As for `N#CCc1ccc(Nc2nccc(Nc3ccc(Oc4ccccc4)cc3)n2)cc1`, the figures for the inhibition in assay [1], in assay [2] and in assay [3] were 13.8%, 6.97% and 1.09%, respectively.

In the case of `CC(C)N(CCOc1ccc2c(c1)N(C(=O)Nc1cc(Br)cc(C(F)(F)F)c1)CC2)C(C)C`, the inhibition in assay [1] was found to be 3.92%; in assay [2] it was 2.23%; in assay [3] it was 1.38%.

`O=[N+]([O-])c1ccc(Nc2nc(NCc3ccccc3)nc(N/N=C/c3ccccc3[N+](=O)[O-])n2)cc1`: the inhibition is 2.21% in assay [1], -0.41% in assay [2] and 0.43% in assay [3].

On to `CCCc1ccc(NC(=O)c2ccc(CN3CCCN(CC4CCCCC4)CC3)cc2)cc1`, for which the inhibition in assay [1] came to 2.9%; in assay [2], 7.86%; in assay [3], 5.46%.

As to `Cc1[nH]c(C)c(-c2ccc(Oc3ccc(Cl)cc3)cc2)c(=O)c1Cl`, the values for the inhibition in assay [1], in assay [2] and in assay [3] were 2.75%, 2.92% and 1.25%, respectively.

For the compound `Cc1ccccc1C1CCN(C2CCC(NC(=O)C3=Cc4ccccc4OC3)CC2)CC1` (stereo not drawn), the inhibition in assay [1] worked out at 5.24%; in assay [2], 4.94%; in assay [3] it was 4.67%.

With `Cn1c(CN2CCC(N3CCc4cc(NC(=O)c5ccco5)ccc43)C2)cc2ccccc21` (stereo not drawn), the inhibition came out at 5.51% in assay [1], 4.84% in assay [2] and 5.36% in assay [3].

As to `O=C(/C=C/c1ccc(Cl)c(Cl)c1)NCCCCCN1CCCN(C(=O)Nc2cccc(C(F)(F)F)c2)CC1`, the figures for the inhibition in assay [1], in assay [2] and in assay [3] were 3.99%, 2.84% and 3.62%, respectively.

As to `N#Cc1cccc(C(=O)Nc2ccc(-c3cccc(CN4CCCC4)c3)cc2)c1`, the inhibition in assay [1] is 55.6%; in assay [2] it was 6.55%; in assay [3], 7.42%.

On to `CCn1c(-c2nonc2N)nc2c(-c3cccc(NC(=O)Nc4ccc(C(F)(F)F)cc4)c3)ncc(OCCCN)c21`, for which the inhibition stood at 2.98% in assay [1], 2.48% in assay [2] and 3.54% in assay [3].

Take `CCc1cc2c3c(N)nc(N)nc3ccc2n1C(C)CC` (stereo not drawn): the inhibition in assay [1] was 85.2%; in assay [2], 86.6%; in assay [3] it was 80.3%.

Consider `O=C(NCCc1ccc(O)cc1)n1c2ccccc2c2ccccc21`, for which the inhibition is 2.7% in assay [1], 4.05% in assay [2] and 1.38% in assay [3].

On to `c1cc(-c2ccc(CN3CCCCC3)cc2)cc(-c2nc3ccccc3[nH]2)c1`, for which the inhibition in assay [1] stood at 1.85%; in assay [2], 0.49%; in assay [3] it was 0.96%.

Consider `CCOC(=O)CNC(=O)c1cc(=O)c2ccccc2o1`, for which the inhibition is 0.86% in assay [1], 0.78% in assay [2] and 0.44% in assay [3].

For `O=C(Nc1ccc(OC2CCN(Cc3ccsc3)C2)c(Cl)c1)c1ccc2ncccc2c1` (stereo not drawn), the values for the inhibition in assay [1], in assay [2] and in assay [3] were -0.7%, 0.74% and -0.92%, respectively.

`OC1=C2C(=Nc3ccccc3SC2c2cccs2)c2ccccc21` (stereo not drawn): the inhibition in assay [1] worked out at 12.2%; in assay [2], 10.8%; in assay [3] it was 1.64%.

Consider `O=C(NCC1CCN(Cc2cccc(C(F)(F)F)c2)C1)c1cc(-c2cccc(F)c2)cs1` (stereo not drawn), for which the inhibition amounted to 5.58% in assay [1], 5.35% in assay [2] and 5.45% in assay [3].

As for `CCCCOc1ccc(C(O)C(CN2CCCCC2)c2ccccc2)cc1` (stereo not drawn), the figures for the inhibition in assay [1], in assay [2] and in assay [3] were 1.61%, 1.36% and 0.33%, respectively.

On to `O=S(=O)(c1c(Cl)cc(Cl)cc1Cl)N1CCCCC(c2ccc(Cl)cc2)=N1`, for which the inhibition in assay [1] is -1.49%; in assay [2] it was -1.87%; in assay [3], -1.41%.

As to `COc1ccccc1C1CCN(C2CCC(NC(=O)/C=C/c3ccc(F)c(F)c3)CC2)CC1` (stereo not drawn), the inhibition in assay [1] is -3.94%; in assay [2] it was -1.53%; in assay [3], -2.36%.

As to `O=C(NCCCNc1ccc2ccccc2n1)c1cc2c(Cl)cc(Cl)cc2[nH]1`, the inhibition in assay [1] is 0.34%; in assay [2] it was -0.36%; in assay [3], 2.17%.

Regarding `O=C(Nc1cc(C(F)(F)F)cc(C(F)(F)F)c1)Nc1cc(C(F)(F)F)cc(C(F)(F)F)c1`, the inhibition came to 1.91% in assay [1], 4.29% in assay [2] and 3.86% in assay [3].
